# Laboratory results published in PubChem BioAssay AID602 (SRMLSC, 2007).
# Out of some 85,000 compounds screened, about 35 (0.04%) were called active.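 The calls were made as follows: active = viability drop by adding the cancer drug above about 55%, with treated viability meeting a 40% cutoff (limit read from the data); inactive = the rest, inconclusive results apart.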 The sample as a whole holds a higher share of actives than the screen did.
# Assay: reversal of MRP1-mediated doxorubicin resistance, primary screen, H69AR cells, doxorubicin co-treatment (AID 602);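 as to differential viability (reversal): larger differential means the compound sensitizes cells more to doxorubicin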
# Conditions: CellTiter-Glo, 72 h, at 10 µM; for differential viability (reversal): stronger effect = higher value
# [1] = H69AR cells + 2 uM doxorubicin, measured here: viability with 2 uM doxorubicin, stronger effect = lower value
# [2] = H69AR cells, measured here: cytotoxicity without doxorubicin
Compound,differential viability (reversal) (H69AR cells + 2 uM doxorubicin),viability [1] [%],viability [2] [%]
CCOC(=O)c1cnn(Cc2ccccc2Cl)c1N,4.58% (inactive),91.6,96.2
COc1ccc(C2CC(=O)n3c(nc4ccccc43)S2)cc1OC (centres undefined),4.1% (inactive),111,115
Cc1cc(NC(=O)CSc2nc(C(C)C)nc3sc4c(c23)CCC(C)C4)no1 (centres undefined),-2.83% (inactive),8.84,6.01
O=C(/C=C/NNC(=O)c1cccc(Br)c1)c1ccccc1,-16.9% (inactive),78.5,61.5
CCCC(=O)C1CCN(Cc2ccccc2)CC1,1.73% (inactive),91.3,93
CCOC(=O)CSc1nc2ccc(C)cc2[nH]1,2.1% (inactive),87.3,89.4
CCSc1ccccc1C(=O)NCc1ccc(OC)cc1,7.76% (inactive),84.9,92.6
CCOc1cc(C(=O)Nc2c(C)ccc3nsnc23)cc(OCC)c1OCC,-5.65% (inactive),84,78.3
O=C(CSc1nc2cccnc2n1Cc1ccccc1)N1CCc2ccccc21,10.8% (inactive),59.3,70.1
COc1ccc(C(=O)Nc2nc(-c3ccc(S(=O)(=O)N4CCOCC4)cc3)cs2)cc1,-4.07% (inactive),62.1,58
CCN(CC)C(=O)CN(c1cccc(OC)c1)S(=O)(=O)c1ccc(C)cc1,-12.4% (inactive),94.7,82.3
CCCCC(C(=O)OCC(=O)c1ccc(OC)cc1)N1C(=O)c2ccccc2C1=O (centres undefined),-8.79% (inactive),104,95
COC(=O)C1=C(Nc2ccc(OC)cc2)C=C(C)C(C(=O)OC)C1c1ccc(C)cc1 (centres undefined),-22.3% (inactive),77.8,55.6
C=CCn1c(SCC(=O)c2ccc(Br)cc2)nnc1C(C)NC(=O)Cc1ccc(OC)cc1 (centres undefined),22.5% (inactive),49.3,71.8
CCC(=O)NC(Nc1cc(C)ccn1)(C(F)(F)F)C(F)(F)F,7.06% (inactive),92,99
O=c1[nH]c2c(c(=O)n1Cc1ccccc1)CCC2,3.8% (inactive),94.9,98.7
O=C(NCc1ccco1)C1(c2ccc(Cl)cc2)CCCC1,-5.04% (inactive),102,96.8
Cc1ccc(-n2ncc3c(=O)n(-c4ccc(C)c(C)c4)c(-c4ccco4)nc32)cc1,-39.7% (inactive),71,31.3
COC(=O)CCSc1cc([N+](=O)[O-])cc2c1c(C1OCCS1)nn2-c1ccccc1 (centres undefined),-2.64% (inactive),101,98.2
CC(=O)Nc1ccc(N2C(=O)CCC2=O)cc1C,-10.5% (inactive),86.7,76.2
O=C(NCC1CCC(C(=O)O)CC1)OCc1ccccc1 (centres undefined),6.33% (inactive),92.2,98.5
CCN(CC)S(=O)(=O)c1cc([N+](=O)[O-])ccc1NNC(=O)Nc1ccccc1,0.11% (inactive),89.8,89.9
COC(CNC(=O)Cn1ncc2ccsc2c1=O)OC,-2.17% (inactive),103,101
COc1ccc(CNC(=O)CCn2cccc2)cc1,-1.19% (inactive),100,98.9

Compound,differential viability (reversal) (H69AR cells + 2 uM doxorubicin),viability [1] [%],viability [2] [%]
O=C(Nc1ccc(F)c(Cl)c1)C1CCN(S(=O)(=O)c2cccnc2)CC1,1.44% (inactive),70.3,71.8
O=C(NCc1cccnc1)Nc1ccccc1F,-0.98% (inactive),99.8,98.8
Nc1nc(C23CC4CC(CC(C4)C2)C3)cs1,-3.46% (inactive),96.8,93.3
CC1CCN(S(=O)(=O)c2ccc(S(=O)(=O)NCc3ccco3)cc2)CC1,-17.8% (inactive),93.1,75.4
COC(=O)c1sccc1NC(=O)CCC1CCCC1,11.8% (inactive),81.7,93.5
CCCc1nc2sc3c(c2c(=O)n1NC(=O)CCCl)CCCC3,11.4% (inactive),24.6,36
Cc1cc2nc(C)n(CCCNC(=O)Nc3ccccc3)c2cc1C,7.8% (inactive),83.9,91.7
COc1ccc(N2CCN(C(=O)CCc3nc(-c4ccc(C)cc4)no3)CC2)cc1,16.8% (inactive),81.6,98.4
Cc1nnc(OCC(=O)NCCC2=CCCCC2)c2ccccc12,-0.56% (inactive),101,101
COc1ccc(Cl)cc1C(=O)NCc1cn(C)nc1C,5.94% (inactive),80.2,86.1
Cc1nc2ccccc2n1C(=O)N1CCOCC1,-2.57% (inactive),85.1,82.5
Cc1[nH]n(-c2cccc(Cl)c2)c(=O)c1/C=N/n1c(C)nc2ccccc2c1=O,-32.9% (inactive),62,29.1
CCCc1nc(NCc2ccc3c(c2)OCO3)c2nnn(Cc3ccccc3Cl)c2n1,1.6% (inactive),23,24.6
O=C(Nc1ccc(Cl)cc1)c1cc2nc(C3CC3)cc(C(F)(F)F)n2n1,10.2% (inactive),69.3,79.5
COC(=O)/C(NC(C)=O)=C(\C)c1ccc(Cl)cc1,-15.7% (inactive),118,102
COc1cccc(N(CC(=O)NCCSc2ccccn2)S(C)(=O)=O)c1,3.02% (inactive),92.5,95.5
Cc1cccc(NC(=O)C2CC(=O)OC23CCCC3)c1 (centres undefined),6.22% (inactive),95.5,102
CC(CO)N1CCS(=O)(=O)CC1 (centres undefined),9.77% (inactive),83.8,93.6
Cc1cc(C)n(-c2nnc(C)n2NC(=O)c2cccc(Cl)c2)n1,-4.55% (inactive),92.7,88.1
COc1ccc(-c2cc(C(=O)NCc3ccco3)no2)cc1OC,7.53% (inactive),92.6,100
O=C(CN1CCCCC1)N1c2ccccc2Sc2ccc(C(F)(F)F)cc21,-4.36% (inactive),91.2,86.8
CC(C)(CNC(=O)c1cc(=O)[nH]c2ccccc12)N1CCOCC1,3.32% (inactive),97.6,101
COc1ccc(NC(=O)C2C3C=CC(C3)C2C(=O)NCc2ccccn2)c(OC)c1 (centres undefined),48.3% (inactive),44.7,93.1
O=C(CN1CCCCCC1)N1c2ccccc2Sc2ccc(C(F)(F)F)cc21,-13.5% (inactive),50.3,36.8
